Source: PubChem BioAssay
Calls of active or inactive are those of the source.

Tests used:
[1] = test system: PRMT1 (protein arginine N-methyltransferase 1); experiment: small molecules binding arginine methyltransferase PRMT1 – biochemical, small-molecule microarray, 635 nm fluorescence, primary screen (AID 1088); conditions: higher = more signal;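 note: binding of Prmt1 protein to compounds spotted on small-molecule microarray slides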
[2] = growth effects on S. cerevisiae YJM789 – YJM789 clinical isolate, OD600, 24 h, basal, primary screen (AID 1089); conditions: higher = more signal, called active from +8 up or from −8 down;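 note: growth of clinical yeast isolate S. cerevisiae YJM 789 seeded 1000 cells per well; test concentration not given here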
[3] = S. pombe growth modifiers, basal conditions – strain 972, OD600, 24 h, no modulator, primary screen (AID 1090);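 note: basal condition with compound alone and no growth modifier present; test concentration not given here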; conditions: S. pombe 972 growth, higher = more signal, called active from +8 up or from −8 down
[4] = budding yeast growth modifiers under rapamycin – strain BY4716, OD600, 96 h, primary screen (AID 1091); note: test concentration not given here; conditions: S. cerevisiae BY4716 + rapamycin, higher = more signal, called active from +8 up or from −8 down
[5] = molecular target: Torsin-1A-interacting protein 2 (Homo sapiens) (UniProt Q8NFQ8); experiment: small molecules binding lysate-expressed LULL1 – cell lysate, human LULL1 lysate, 635/667 nm fluorescence, primary screen (AID 1092); conditions: small-molecule microarray, hLULL1 lysate binding, 635 nm fluorescence; higher = more signal;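 note: probe is lysate of COS7 cells overexpressing human LULL1; score merges per-feature 667 nm fluorescence with signal-to-noise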
Chain of Torsin-1A-interacting protein 2 (Homo sapiens) (Q8NFQ8 whole entry, looked up): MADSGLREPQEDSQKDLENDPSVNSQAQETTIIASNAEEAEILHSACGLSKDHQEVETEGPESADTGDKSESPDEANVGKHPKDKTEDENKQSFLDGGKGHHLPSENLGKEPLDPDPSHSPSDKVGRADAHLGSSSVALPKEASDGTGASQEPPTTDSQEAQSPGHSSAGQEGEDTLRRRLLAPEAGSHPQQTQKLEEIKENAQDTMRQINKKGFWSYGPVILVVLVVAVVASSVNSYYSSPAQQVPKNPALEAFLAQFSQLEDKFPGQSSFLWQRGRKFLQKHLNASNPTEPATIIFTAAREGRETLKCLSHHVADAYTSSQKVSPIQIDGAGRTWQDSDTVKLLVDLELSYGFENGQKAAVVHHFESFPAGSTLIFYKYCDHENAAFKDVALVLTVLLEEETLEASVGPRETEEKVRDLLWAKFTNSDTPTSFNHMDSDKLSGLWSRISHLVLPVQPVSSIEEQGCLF

[6] = optical density change of DRC41 E. coli – strain DRC41, OD650, 24 h, E. coli filamentation project, primary screen (AID 1093);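 note: MC1000 strain lacking acrAB efflux and sulA so SOS filamentation is blocked; test concentration not given here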; conditions: E. coli DRC41 growth, higher = more signal, called active from +8 up or from −8 down
[7] = probe aLefty2 binding to arrayed compounds – biochemical, biotinylated probe, 635/667 nm fluorescence, primary screen (AID 1094); conditions: small-molecule microarray, higher = more signal;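 note: score merges spot fluorescence near 667 nm with spot signal-to-noise ratio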
[8] = test system: Noggin (protein binding on small-molecule microarray); experiment: small molecules binding Noggin protein – biochemical, 635/667 nm fluorescence, primary screen (AID 1095); conditions: 635 nm fluorescence, higher = more signal;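 note: score merges 667 nm feature fluorescence with signal to noise over triplicate slides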
[9] = molecular target: Neurogenic locus notch homolog protein 3 (Homo sapiens) (UniProt Q9UM47); experiment: small molecules binding NOTCH3 protein – biochemical, 635/667 nm fluorescence, primary screen (AID 1096); conditions: small-molecule microarray, 635 nm fluorescence, higher = more signal
Chain of Neurogenic locus notch homolog protein 3 (Homo sapiens) (Q9UM47 whole entry, looked up): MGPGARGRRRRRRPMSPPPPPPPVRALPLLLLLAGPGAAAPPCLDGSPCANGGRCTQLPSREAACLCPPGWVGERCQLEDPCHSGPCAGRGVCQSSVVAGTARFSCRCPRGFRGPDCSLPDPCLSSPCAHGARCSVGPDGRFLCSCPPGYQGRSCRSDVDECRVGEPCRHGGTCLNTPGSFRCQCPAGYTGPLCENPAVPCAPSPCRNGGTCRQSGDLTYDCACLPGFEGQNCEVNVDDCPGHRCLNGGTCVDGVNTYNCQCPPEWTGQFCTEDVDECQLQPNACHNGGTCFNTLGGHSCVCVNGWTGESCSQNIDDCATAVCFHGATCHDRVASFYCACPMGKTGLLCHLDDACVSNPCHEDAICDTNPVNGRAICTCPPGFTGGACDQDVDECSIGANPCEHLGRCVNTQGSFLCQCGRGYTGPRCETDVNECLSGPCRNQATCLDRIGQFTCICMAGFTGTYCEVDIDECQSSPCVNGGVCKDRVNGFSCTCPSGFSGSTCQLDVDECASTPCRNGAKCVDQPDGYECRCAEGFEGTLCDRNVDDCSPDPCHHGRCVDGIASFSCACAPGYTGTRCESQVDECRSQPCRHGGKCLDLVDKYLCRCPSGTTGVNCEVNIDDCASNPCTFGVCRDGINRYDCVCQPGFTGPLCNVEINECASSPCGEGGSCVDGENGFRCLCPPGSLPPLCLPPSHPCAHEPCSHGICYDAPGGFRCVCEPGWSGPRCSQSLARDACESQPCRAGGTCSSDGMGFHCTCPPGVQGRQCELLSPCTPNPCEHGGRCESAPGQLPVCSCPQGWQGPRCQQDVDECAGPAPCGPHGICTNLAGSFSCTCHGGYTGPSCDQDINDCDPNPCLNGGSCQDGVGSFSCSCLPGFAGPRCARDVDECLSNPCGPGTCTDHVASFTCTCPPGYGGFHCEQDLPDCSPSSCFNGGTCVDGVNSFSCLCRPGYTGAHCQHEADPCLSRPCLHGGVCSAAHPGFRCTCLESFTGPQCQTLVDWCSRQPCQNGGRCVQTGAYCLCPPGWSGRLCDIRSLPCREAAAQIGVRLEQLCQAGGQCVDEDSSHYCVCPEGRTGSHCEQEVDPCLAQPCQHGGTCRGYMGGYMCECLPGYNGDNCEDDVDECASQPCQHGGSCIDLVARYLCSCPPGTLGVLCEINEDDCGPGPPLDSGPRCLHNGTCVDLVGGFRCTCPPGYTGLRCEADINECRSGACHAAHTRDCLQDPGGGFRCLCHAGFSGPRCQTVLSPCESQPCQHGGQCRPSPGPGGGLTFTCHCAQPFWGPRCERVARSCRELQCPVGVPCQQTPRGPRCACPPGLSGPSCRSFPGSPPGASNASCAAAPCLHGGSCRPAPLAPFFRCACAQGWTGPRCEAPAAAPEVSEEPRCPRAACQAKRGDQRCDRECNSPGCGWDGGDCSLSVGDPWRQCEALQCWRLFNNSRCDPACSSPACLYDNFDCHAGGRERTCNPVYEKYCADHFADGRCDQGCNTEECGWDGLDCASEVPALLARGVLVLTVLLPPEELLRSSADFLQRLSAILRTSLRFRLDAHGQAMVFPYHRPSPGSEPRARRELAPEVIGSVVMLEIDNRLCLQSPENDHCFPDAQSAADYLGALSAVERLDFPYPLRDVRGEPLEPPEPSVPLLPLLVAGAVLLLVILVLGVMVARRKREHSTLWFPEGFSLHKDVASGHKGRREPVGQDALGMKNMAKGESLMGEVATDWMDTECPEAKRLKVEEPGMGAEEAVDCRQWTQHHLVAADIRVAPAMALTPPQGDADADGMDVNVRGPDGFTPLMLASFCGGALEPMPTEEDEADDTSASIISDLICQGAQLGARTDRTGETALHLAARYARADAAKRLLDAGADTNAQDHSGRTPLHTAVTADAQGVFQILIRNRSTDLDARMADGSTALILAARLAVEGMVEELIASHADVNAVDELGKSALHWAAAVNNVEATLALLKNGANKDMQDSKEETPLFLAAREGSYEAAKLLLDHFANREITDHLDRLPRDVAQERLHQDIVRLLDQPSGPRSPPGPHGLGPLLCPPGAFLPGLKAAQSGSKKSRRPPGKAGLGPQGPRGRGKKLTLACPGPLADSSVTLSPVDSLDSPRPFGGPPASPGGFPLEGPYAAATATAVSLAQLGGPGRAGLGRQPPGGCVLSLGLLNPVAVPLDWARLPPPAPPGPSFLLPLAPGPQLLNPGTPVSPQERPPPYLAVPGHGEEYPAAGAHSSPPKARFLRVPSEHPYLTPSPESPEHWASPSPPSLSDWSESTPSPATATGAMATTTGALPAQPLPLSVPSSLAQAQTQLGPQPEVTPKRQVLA

[10] = probe aEGFR binding to arrayed compounds – biochemical, biotinylated probe, 635/667 nm fluorescence, primary screen (AID 1097); conditions: small-molecule microarray, higher = more signal;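 note: probe is a biotinylated anti-EGFR antibody binding compounds printed on slides; score combines fluorescence near 667 nm and signal to noise of each spot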
[11] = test system: Plasmodium falciparum Sir2 (PF13_0152, Sir2A); experiment: Plasmodium falciparum Sir2A binding compounds – biochemical, small-molecule microarray, 635 nm fluorescence, primary screen (AID 1098); conditions: fluorescence 635 nm, higher = more signal;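 note: score merges spot fluorescence intensity with its signal-to-noise ratio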
[12] = probe aDKK1 binding to arrayed compounds – biochemical, biotinylated probe, 635/667 nm fluorescence, primary screen (AID 1099); conditions: small-molecule microarray, higher = more signal;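 note: score merges 667nm spot fluorescence with signal to noise across triplicate slides; reference of the scale not given here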
[13] = probe aCHRDL2 binding to arrayed compounds – biochemical, biotinylated probe, 635/667 nm fluorescence, primary screen (AID 1100); conditions: small-molecule microarray, higher = more signal
[14] = change in splice reporter luminescence, either direction, cell-based, HEK293, spliceosome inhibition project, primary screen (AID 1101); conditions: HEK293 splicing luciferase reporter, 24 h, higher = more signal, called active from +8 up or from −8 down;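 note: HEK293 cells carrying a splicing-competent luciferase reporter gene; test concentration not given here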
[15] = molecular target: Fibroblast growth factor 10 (Homo sapiens) (UniProt O15520); experiment: compounds binding fibroblast growth factor 10 – biochemical, small-molecule microarray, 635 nm fluorescence, primary screen (AID 1102); conditions: FGF10 binding, fluorescence 635 nm, higher = more signal
Chain of Fibroblast growth factor 10 (Homo sapiens) (O15520 whole entry, looked up): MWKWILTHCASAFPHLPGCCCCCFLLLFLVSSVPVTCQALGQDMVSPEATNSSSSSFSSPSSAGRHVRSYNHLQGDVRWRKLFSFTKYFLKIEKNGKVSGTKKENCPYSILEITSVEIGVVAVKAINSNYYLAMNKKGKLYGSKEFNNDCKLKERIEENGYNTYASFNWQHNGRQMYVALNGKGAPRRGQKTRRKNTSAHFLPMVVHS

[16] = test system: glycogen synthase kinase-3 (GSK3A per assay name; protocol says GSK3B); experiment: compounds binding glycogen synthase kinase-3 – biochemical, small-molecule microarray, 635 nm fluorescence, GSK3A, primary screen (AID 1103); conditions: fluorescence 635 nm, higher = more signal; note: the record names both GSK3A and GSK3B
[17] = molecular target: Epidermal growth factor receptor (Homo sapiens) (UniProt P00533); experiment: compounds binding epidermal growth factor receptor – biochemical, small-molecule microarray, 635 nm fluorescence, primary screen (AID 1104); conditions: EGFR binding, higher = more signal;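 note: score merges 667 nm emission intensity with spot signal to noise over triplicate slides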
Chain of Epidermal growth factor receptor (Homo sapiens) (P00533 whole entry, looked up): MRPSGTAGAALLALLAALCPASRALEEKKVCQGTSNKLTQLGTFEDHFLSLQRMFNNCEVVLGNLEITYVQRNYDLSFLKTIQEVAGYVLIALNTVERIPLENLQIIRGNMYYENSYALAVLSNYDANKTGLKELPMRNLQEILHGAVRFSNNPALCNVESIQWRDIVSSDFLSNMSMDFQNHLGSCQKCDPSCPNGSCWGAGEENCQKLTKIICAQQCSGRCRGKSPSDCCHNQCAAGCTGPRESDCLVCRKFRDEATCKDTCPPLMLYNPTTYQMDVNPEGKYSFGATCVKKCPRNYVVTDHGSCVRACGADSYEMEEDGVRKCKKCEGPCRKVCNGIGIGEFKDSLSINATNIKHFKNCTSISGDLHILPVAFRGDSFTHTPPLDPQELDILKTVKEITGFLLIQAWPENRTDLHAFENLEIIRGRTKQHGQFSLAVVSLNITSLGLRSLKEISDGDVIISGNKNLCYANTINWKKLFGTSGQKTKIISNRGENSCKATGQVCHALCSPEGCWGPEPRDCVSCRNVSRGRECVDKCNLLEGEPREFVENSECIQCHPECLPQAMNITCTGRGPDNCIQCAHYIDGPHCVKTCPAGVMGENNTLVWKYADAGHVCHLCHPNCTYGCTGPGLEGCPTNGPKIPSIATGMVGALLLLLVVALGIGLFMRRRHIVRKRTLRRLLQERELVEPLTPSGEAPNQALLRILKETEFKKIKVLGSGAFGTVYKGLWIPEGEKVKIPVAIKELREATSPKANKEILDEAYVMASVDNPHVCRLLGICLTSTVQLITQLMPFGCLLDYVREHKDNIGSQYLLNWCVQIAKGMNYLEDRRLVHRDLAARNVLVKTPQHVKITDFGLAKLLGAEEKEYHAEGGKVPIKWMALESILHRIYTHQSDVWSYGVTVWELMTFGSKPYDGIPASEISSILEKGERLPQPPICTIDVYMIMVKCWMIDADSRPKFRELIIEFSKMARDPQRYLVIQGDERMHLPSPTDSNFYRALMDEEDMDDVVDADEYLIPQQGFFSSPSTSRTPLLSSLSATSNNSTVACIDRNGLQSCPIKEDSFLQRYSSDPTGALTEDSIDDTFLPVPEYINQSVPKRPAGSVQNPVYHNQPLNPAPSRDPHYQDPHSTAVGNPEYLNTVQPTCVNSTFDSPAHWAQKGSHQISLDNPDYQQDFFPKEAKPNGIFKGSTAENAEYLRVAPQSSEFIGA

[18] = molecular target: Follistatin-related protein 3 (Homo sapiens) (UniProt O95633); experiment: compounds binding follistatin-related protein 3 – biochemical, small-molecule microarray, 635 nm fluorescence, primary screen (AID 1105); conditions: FSTL3 binding, higher = more signal;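 note: score merges emission near 667 nm and signal to noise per printed spot across three slides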
Chain of Follistatin-related protein 3 (Homo sapiens) (O95633 whole entry, looked up): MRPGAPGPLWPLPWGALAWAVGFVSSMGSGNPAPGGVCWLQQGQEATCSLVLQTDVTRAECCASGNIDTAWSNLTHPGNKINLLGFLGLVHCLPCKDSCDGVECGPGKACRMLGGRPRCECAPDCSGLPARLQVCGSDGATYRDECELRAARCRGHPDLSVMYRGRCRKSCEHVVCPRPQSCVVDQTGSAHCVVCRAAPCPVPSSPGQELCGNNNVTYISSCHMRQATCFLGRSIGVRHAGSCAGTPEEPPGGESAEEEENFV

[19] = molecular target: Dickkopf-related protein 1 (Homo sapiens) (UniProt O94907); experiment: small molecules binding DKK1 protein – biochemical, small-molecule microarray, 635 nm fluorescence scan, primary screen (AID 1106); conditions: higher = more signal;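 note: score merges emission near 667 nm with signal to noise over three replicate slides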
Chain of Dickkopf-related protein 1 (Homo sapiens) (O94907 whole entry, looked up): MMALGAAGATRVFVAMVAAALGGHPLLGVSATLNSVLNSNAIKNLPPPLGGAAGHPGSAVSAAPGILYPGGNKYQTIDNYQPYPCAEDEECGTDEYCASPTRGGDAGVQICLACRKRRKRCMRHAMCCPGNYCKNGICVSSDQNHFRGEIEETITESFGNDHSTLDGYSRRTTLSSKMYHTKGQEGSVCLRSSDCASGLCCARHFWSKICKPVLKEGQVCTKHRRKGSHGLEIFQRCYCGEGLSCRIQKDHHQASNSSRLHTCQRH

[20] = test system: Inhibin beta A chain (activin A); experiment: small molecules binding activin A – biochemical, small-molecule microarray, 635 nm fluorescence scan, primary screen (AID 1107); conditions: INHBA, higher = more signal;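 note: mouse activin A protein probed at 4.33 µg/mL on printed slides; score merges bound-protein fluorescence near 667 nm with spot signal-to-noise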

## CCc1cc2c(nc1CC)CCN(CCC(C)=NO[C@H](C)c1cn([C@@H]3COC[C@H]3O)nn1)C2
[1]
  composite z-score: -0.104
[2]
  z-score: 0.485 (inactive)
[3]
  z-score: 0.308 (inactive)
[4]
  z-score: 0.668 (inactive)
[5]
  composite z-score: -0.179
[6]
  z-score: -0.216 (inactive)
[7]
  composite z-score: -0.0936
[8]
  composite z-score: 0.0613
[9]
  composite z-score: 0.551
[10]
  composite z-score: 0.0004
[11]
  composite z-score: 0.346
[12]
  composite z-score: -0.156
[13]
  composite z-score: -0.334
[14]
  z-score: 0.212 (inactive)
[15]
  composite z-score: 0.189
[16]
  composite z-score: 0.229
[17]
  composite z-score: 0.545
[18]
  composite z-score: 0.433
[19]
  composite z-score: 0.611
[20]
  composite z-score: 0.468

## CCCNC(=O)OC[C@H]1O[C@H](CCON=C(C)CCC(=O)OC[C@H]2O[C@H](c3ccccc3)C=C[C@@H]2Oc2ccc(OC)cc2)C=C[C@@H]1Oc1ccc(OC)cc1
[1]
  composite z-score: -1.37
[2]
  z-score: -1.66 (inactive)
[3]
  z-score: 0.702 (inactive)
[4]
  z-score: -0.59 (inactive)
[5]
  composite z-score: -1.09
[6]
  z-score: 0.0967 (inactive)
[7]
  composite z-score: -0.0982
[8]
  composite z-score: -0.184
[9]
  composite z-score: -0.619
[10]
  composite z-score: -0.042
[11]
  composite z-score: 0.452
[12]
  composite z-score: -0.183
[13]
  composite z-score: -0.207
[14]
  z-score: 0.358 (inactive)
[15]
  composite z-score: -0.445
[16]
  composite z-score: -1.49
[17]
  composite z-score: -0.239
[18]
  composite z-score: -0.31
[19]
  composite z-score: 0.0289
[20]
  composite z-score: 0.844

## CCN1C(=O)[C@@H]2[C@H]3C(=CC[C@@H]2C1=O)C1(OCCCO1)[C@H]1O[C@H]1[C@H]3O
[1]
  composite z-score: 1.44
[2]
  z-score: 1.17 (inactive)
[3]
  z-score: -6.63 (inactive)
[4]
  z-score: 1.66 (inactive)
[5]
  composite z-score: 0.899
[6]
  z-score: -0.0556 (inactive)
[7]
  composite z-score: -0.16
[8]
  composite z-score: 0.643
[9]
  composite z-score: 1.07
[10]
  composite z-score: 0.0043
[11]
  composite z-score: 0.416
[12]
  composite z-score: 0.195
[13]
  composite z-score: -0.0468
[14]
  z-score: -9.75 (active)
[15]
  composite z-score: 1.39
[16]
  composite z-score: 1.34
[17]
  composite z-score: 0.286
[18]
  composite z-score: 1.22
[19]
  composite z-score: 0.739
[20]
  composite z-score: -0.0212

## Cn1c(=O)n2n(c1=O)[C@H]1[C@H](O)[C@@H]3O[C@@H]3C(=O)[C@H]1CC2
[1]
  composite z-score: -0.261
[2]
  z-score: 0.954 (inactive)
[3]
  z-score: 0.595 (inactive)
[4]
  z-score: 0.672 (inactive)
[5]
  composite z-score: 0.485
[6]
  z-score: 0.442 (inactive)
[7]
  composite z-score: -0.13
[8]
  composite z-score: 0.457
[9]
  composite z-score: 0.557
[10]
  composite z-score: -0.0508
[11]
  composite z-score: 0.269
[12]
  composite z-score: -0.0838
[13]
  composite z-score: -0.512
[14]
  z-score: -0.515 (inactive)
[15]
  composite z-score: 0.946
[16]
  composite z-score: 0.778
[17]
  composite z-score: 0.531
[18]
  composite z-score: 0.534
[19]
  composite z-score: 0.408
[20]
  composite z-score: 0.0134

## CC(CCN1CCCCc2nc(C)c(C)cc21)=NOC[C@@H](C)[C@H](OCc1ccccc1)C(C)C
[1]
  composite z-score: -0.262
[2]
  z-score: -2.75 (inactive)
[3]
  z-score: -5.66 (inactive)
[4]
  z-score: -0.677 (inactive)
[5]
  composite z-score: -0.569
[6]
  z-score: -1.42 (inactive)
[7]
  composite z-score: -0.467
[8]
  composite z-score: -1.02
[9]
  composite z-score: -1.53
[10]
  composite z-score: -0.551
[11]
  composite z-score: -0.399
[12]
  composite z-score: -0.624
[13]
  composite z-score: -0.579
[14]
  z-score: -1.22 (inactive)
[15]
  composite z-score: -1.78
[16]
  composite z-score: -1.03
[17]
  composite z-score: -1.77
[18]
  composite z-score: -2.25
[19]
  composite z-score: -0.991
[20]
  composite z-score: 0.736

## CCOC(=O)[C@H](Cc1ccccc1)NC(=O)CCC1CC(OC(=O)NCc2ccc3c(c2)OCO3)CC2(CCCC(COC(=O)NCCc3ccccc3OC)O2)O1 (stereo not given in full)
[1]
  composite z-score: 1.49
[2]
  z-score: 0.163 (inactive)
[3]
  z-score: 1.07 (inactive)
[4]
  z-score: 1.52 (inactive)
[5]
  composite z-score: 2.67
[6]
  z-score: -0.324 (inactive)
[7]
  composite z-score: -0.112
[8]
  composite z-score: 0.679
[9]
  composite z-score: 1.08
[10]
  composite z-score: 0.0287
[11]
  composite z-score: 0.604
[12]
  composite z-score: -0.0864
[13]
  composite z-score: -0.465
[14]
  z-score: 0.222 (inactive)
[15]
  composite z-score: 0.977
[16]
  composite z-score: 1.23
[17]
  composite z-score: 0.539
[18]
  composite z-score: 1.35
[19]
  composite z-score: 0.759
[20]
  composite z-score: 0.0493

## CCN1C(=O)[C@H]2[C@H]3[C@H](O)[C@H](O)CC(=O)[C@@H]3CC[C@H]2C1=O
[1]
  composite z-score: 0.705
[2]
  z-score: 0.0074 (inactive)
[3]
  z-score: -0.268 (inactive)
[4]
  z-score: -0.139 (inactive)
[5]
  composite z-score: 1.36
[6]
  z-score: 0.439 (inactive)
[7]
  composite z-score: -0.145
[8]
  composite z-score: 0.441
[9]
  composite z-score: 0.717
[10]
  composite z-score: -0.0115
[11]
  composite z-score: 0.677
[12]
  composite z-score: -0.22
[13]
  composite z-score: -0.478
[14]
  z-score: -0.0387 (inactive)
[15]
  composite z-score: 0.492
[16]
  composite z-score: 0.692
[17]
  composite z-score: 0.555
[18]
  composite z-score: 0.688
[19]
  composite z-score: 0.396
[20]
  composite z-score: -0.167

## CO[C@H]1COC(=O)CCC[C@@H](C)[C@H](OC)COC(=O)[C@@H]2CCCN2C(=O)CC=C[C@@H]1C
[1]
  composite z-score: 1.53
[2]
  z-score: -0.671 (inactive)
[3]
  z-score: 0.044 (inactive)
[4]
  z-score: -0.986 (inactive)
[5]
  composite z-score: -1.77
[6]
  z-score: -0.476 (inactive)
[7]
  composite z-score: -0.183
[8]
  composite z-score: 1.82
[9]
  composite z-score: 0.473
[10]
  composite z-score: 0.0869
[11]
  composite z-score: 1.78
[12]
  composite z-score: -0.313
[13]
  composite z-score: -0.959
[14]
  z-score: -0.599 (inactive)
[15]
  composite z-score: 0.269
[16]
  composite z-score: 0.482
[17]
  composite z-score: 0.802
[18]
  composite z-score: 1.02
[19]
  composite z-score: 1.16
[20]
  composite z-score: 1.26

## CO[C@@H]1COC(=O)[C@@H](C)COC(=O)[C@@H](C)NC(=O)CC=C[C@@H]1C
[1]
  composite z-score: 1.55
[2]
  z-score: -2.2 (inactive)
[3]
  z-score: -1.61 (inactive)
[4]
  z-score: -2.47 (inactive)
[5]
  composite z-score: -0.963
[6]
  z-score: -0.801 (inactive)
[7]
  composite z-score: -0.154
[8]
  composite z-score: 1.6
[9]
  composite z-score: -0.0403
[10]
  composite z-score: -0.0041
[11]
  composite z-score: 0.155
[12]
  composite z-score: -0.351
[13]
  composite z-score: -1.08
[14]
  z-score: -2.29 (inactive)
[15]
  composite z-score: 1.22
[16]
  composite z-score: 0.571
[17]
  composite z-score: 0.318
[18]
  composite z-score: 1.33
[19]
  composite z-score: 1.73
[20]
  composite z-score: 0.675

## O=C1CCCC=C1C(CCc1ccccc1)OC(=O)c1ccc(Br)cc1 (stereo not given)
[1]
  composite z-score: -0.429
[2]
  z-score: -0.596 (inactive)
[3]
  z-score: -2.94 (inactive)
[4]
  z-score: -2.46 (inactive)
[5]
  composite z-score: -0.699
[6]
  z-score: 0.037 (inactive)
[7]
  composite z-score: -0.159
[8]
  composite z-score: 0.354
[9]
  composite z-score: -0.445
[10]
  composite z-score: -0.12
[11]
  composite z-score: -0.258
[12]
  composite z-score: -0.0892
[13]
  composite z-score: -0.442
[14]
  z-score: -0.173 (inactive)
[15]
  composite z-score: 0.146
[16]
  composite z-score: -0.61
[17]
  composite z-score: 0.362
[18]
  composite z-score: 0.283
[19]
  composite z-score: 0.422
[20]
  composite z-score: 0.608
